{"source": "PubChem BioAssay AID2284384", "about": "(EPA ToxCast)", "note": "Inconclusive results are not listed. The source made the active and inactive calls. Rule for the calls: active = hit-call score of the fitted dose curve at least 0.9, where 1 is the maximum; inconclusive = response in the unintended direction; inactive = score below 0.9.", "data": [{"biological_target": "human Peroxisome Proliferator-activated Receptor alpha (PPARa), PPARA (gene 5465) (UniProt Q07869)", "sequence (Q07869 whole entry, looked up)": "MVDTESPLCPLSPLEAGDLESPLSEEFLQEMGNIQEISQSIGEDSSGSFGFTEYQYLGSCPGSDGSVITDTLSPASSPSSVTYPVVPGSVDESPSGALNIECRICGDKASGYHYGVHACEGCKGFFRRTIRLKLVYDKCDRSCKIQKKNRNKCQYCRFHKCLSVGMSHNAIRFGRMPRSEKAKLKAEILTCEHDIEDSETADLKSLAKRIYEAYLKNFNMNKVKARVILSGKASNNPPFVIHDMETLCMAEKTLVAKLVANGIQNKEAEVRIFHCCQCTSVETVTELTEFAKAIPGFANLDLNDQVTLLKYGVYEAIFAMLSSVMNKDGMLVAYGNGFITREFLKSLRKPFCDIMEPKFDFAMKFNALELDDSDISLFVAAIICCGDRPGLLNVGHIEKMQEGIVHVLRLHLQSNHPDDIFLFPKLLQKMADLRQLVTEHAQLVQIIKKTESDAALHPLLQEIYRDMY", "assay": "ERF_US_NR_hPPARA: Eurofins (ERF) Nuclear Receptor (NR) Cell Based Protein-Protein Interaction LeadHunter Assay for human Peroxisome Proliferator-activated Receptor alpha (PPARa) Agonism", "procedure": "ERF_US_NR_hPPARA is a cell-based, single-readout assay that uses extracted gene-proteins […]. Measurements were taken 5 hours after chemical dosing in a 384-well plate. See PPARalpha Human NHR Cell Based Agonist Protein-Protein Interaction Assay, DiscoverX.ERF_US_NR_hPPARA is an assay component calculated from theERF_US_NR_hPPARA assay. It is designed to measure radioligand binding using a type of binding reporter as detected by scintillation counting with radiometry technology.Data from the assay component ERF_US_NR_hPPARA was analyzed at the assay endpoint, ERF_US_NR_hPPARA, in the positive analysis fitting direction relative to DMSO as the negative control and baseline of activity. Using a type of binding reporter, gain-of-signal activity can be used to understand changes in binding as they relate to gene PPARA. To generalize the intended target to other relatable targets, this assay endpoint is annotated to the nuclear receptor intended target family, where the subfamily is non-steroidal.\nCells were seeded in a total volume of 20 uL into white walled, 384-well microplates and incubated at 37C overnight prior to testing.Briefly, intermediate dilution of sample stocks was performed to generate 5X sample in assay buffer. 5 uL of 5X sample was added to cells and incubated at 37C for 300 minutes. Final assay vehicle concentration was 1%. The results are expressed as a percent efficacy of the control ligand.", "values": [{"smiles": "O=S(=O)(O)C(F)(F)C(F)(F)C(F)(F)C(F)(F)C(F)(F)C(F)(F)C(F)(F)C(F)(F)F", "outcome": "inactive"}, {"smiles": "O=C(CC(=O)C(F)(F)C(F)(F)C(F)(F)F)c1cccs1", "AC50": "12.6 µM (active)"}, {"smiles": "O=S(=O)(O)C(F)(F)C(F)(F)C(F)(F)C(F)(F)C(F)(F)C(F)(F)F", "outcome": "inactive"}, {"smiles": "O=C(O)C(F)(F)OC(F)(F)C(F)(F)OC(F)(F)F", "outcome": "inactive"}, {"smiles": "CN(CCOc1ccc(CC2SC(=O)NC2=O)cc1)c1ccccn1", "note": "(centres undefined)", "outcome": "inactive"}, {"smiles": "O=C(O)C(F)(F)C(F)(F)C(F)(F)C(F)(F)C(F)(F)C(F)(F)C(F)(F)F", "outcome": "inactive"}, {"smiles": "CC(C)(Oc1ccc(C(=O)c2ccc(Cl)cc2)cc1)C(=O)O", "AC50": "50 µM (active)"}, {"smiles": "O=C(O)C(F)(F)C(F)(F)C(F)(F)C(F)(F)C(F)(F)C(F)(F)C(F)F", "outcome": "inactive"}, {"smiles": "O=C(O)C(F)(F)C(F)(F)C(F)(F)C(F)(F)C(F)(F)C(F)(F)C(F)(F)C(F)(F)Cl", "outcome": "inactive"}]}]}
